Measurements as given in ChEMBL document CHEMBL3988442, “University of Dundee, Small-Polar-MMV Screening Library” (2021).
“And” between values parts separate entries of the source, which are not always exact repeats. Identical values can stand only once. For part of these data: Measured potencies and affinities stand elsewhere.

Key:
Set-up in all cases: scale not given: direction of the effect not stated beside the values
[1] = molecular target: Protein translocase subunit SecA (Escherichia coli (strain K12)) (UniProt P10408); experiment: Assay to Identify E. coli SecA ATPase Inhibitors; type: functional; conditions: 30 µM
[2] = molecular target: T1, Ubiquitin-activating enzyme e1, putative (Leishmania donovani (strain BPK282A1)) (UniProt E9BSI1); experiment: Leishmania donovani Ubiquitin Activating Enzyme (LdE1); type: functional; conditions: 30 µM
T1 sequence (whole entry): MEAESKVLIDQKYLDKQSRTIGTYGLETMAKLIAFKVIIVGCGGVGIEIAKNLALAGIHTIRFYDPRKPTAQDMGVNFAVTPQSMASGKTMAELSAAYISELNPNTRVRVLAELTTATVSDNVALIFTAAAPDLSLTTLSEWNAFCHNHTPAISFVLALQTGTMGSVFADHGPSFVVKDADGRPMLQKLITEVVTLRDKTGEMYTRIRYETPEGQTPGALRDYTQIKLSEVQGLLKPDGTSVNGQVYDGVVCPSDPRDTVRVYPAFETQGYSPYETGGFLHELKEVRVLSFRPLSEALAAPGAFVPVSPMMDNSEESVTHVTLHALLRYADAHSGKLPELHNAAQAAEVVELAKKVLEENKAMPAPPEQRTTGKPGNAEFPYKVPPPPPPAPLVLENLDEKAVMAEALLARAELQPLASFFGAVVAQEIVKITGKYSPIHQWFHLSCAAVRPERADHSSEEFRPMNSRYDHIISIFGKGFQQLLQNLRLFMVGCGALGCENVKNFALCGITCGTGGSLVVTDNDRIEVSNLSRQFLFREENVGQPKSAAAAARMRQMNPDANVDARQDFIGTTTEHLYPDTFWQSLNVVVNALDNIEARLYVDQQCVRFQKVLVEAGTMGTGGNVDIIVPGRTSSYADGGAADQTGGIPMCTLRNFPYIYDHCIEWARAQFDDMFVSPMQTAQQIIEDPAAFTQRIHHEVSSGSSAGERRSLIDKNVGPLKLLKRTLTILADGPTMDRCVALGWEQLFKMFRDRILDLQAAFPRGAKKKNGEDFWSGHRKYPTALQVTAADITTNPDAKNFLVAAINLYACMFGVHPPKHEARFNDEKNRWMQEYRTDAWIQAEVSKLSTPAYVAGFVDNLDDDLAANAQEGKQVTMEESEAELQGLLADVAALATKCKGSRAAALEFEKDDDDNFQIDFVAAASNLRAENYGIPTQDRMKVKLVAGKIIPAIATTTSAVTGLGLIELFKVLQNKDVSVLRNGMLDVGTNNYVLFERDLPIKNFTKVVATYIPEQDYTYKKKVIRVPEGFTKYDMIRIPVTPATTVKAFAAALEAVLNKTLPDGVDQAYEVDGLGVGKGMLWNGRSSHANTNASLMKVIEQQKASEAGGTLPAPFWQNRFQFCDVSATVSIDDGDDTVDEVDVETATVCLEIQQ

[3] = molecular target: AMP-activated protein kinase, AMPK (Homo sapiens) (UniProt P54646+O43741+P54619+Q9UGJ0+Q9Y478+Q13131+Q9UGI9); experiment: AMP-dependent Kinase enzyme assay. An in vitro enzyme assay that detects ADP turnover that is directly proportional to AMPK activity. This uses naive AMPK that is activated during the assay with MK-8722; type: functional; conditions: 30 µM
[4] = molecular target: Sialic acid-binding Ig-like lectin 9 (Homo sapiens) (UniProt Q9Y336); experiment: Hs-Siglec9 ALPHAscreen SOP 20170721; conditions: 10 µM
Trypanosoma cruzi = experiment: Trypanosoma cruzi phosphomannomutase and mannose-1-phosphate guanylyltransferase assay; type: functional; conditions: 10 µM
[5] = molecular target: T2, Arginase-2, mitochondrial (Homo sapiens) (UniProt P78540); experiment: in vitro enzyme assay to detect the production of urea directly proportional to the activity of Arginase II; type: functional; conditions: 33.3 µM; note: in the data most compounds retested in dose-response had high values
T2 sequence (whole entry): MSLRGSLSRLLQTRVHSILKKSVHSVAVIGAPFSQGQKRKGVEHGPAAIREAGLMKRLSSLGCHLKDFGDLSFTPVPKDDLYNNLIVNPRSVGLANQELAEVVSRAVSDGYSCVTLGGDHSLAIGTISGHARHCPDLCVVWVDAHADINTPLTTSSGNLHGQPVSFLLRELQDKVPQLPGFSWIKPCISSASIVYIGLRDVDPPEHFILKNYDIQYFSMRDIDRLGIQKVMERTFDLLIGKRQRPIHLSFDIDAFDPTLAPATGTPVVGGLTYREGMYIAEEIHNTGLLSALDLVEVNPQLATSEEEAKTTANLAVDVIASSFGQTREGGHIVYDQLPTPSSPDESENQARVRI

[6] = molecular target: T3, Proteasome subunit beta (Trypanosoma cruzi) (UniProt O96673); experiment: Trypanosoma cruzi proteasome chymotrypsin-like activity (TcProtChymo) assay.; note: in the data most compounds retested in dose-response had high values; type: functional; conditions: 9.37 µM
T3 sequence (whole entry): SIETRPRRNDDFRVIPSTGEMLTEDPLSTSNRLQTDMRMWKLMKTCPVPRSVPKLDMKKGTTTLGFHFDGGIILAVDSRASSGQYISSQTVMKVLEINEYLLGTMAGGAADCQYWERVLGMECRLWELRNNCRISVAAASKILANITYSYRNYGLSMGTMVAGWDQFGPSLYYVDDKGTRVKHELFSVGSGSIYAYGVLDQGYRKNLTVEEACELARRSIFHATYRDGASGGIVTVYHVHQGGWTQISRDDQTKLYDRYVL

N/A = experiment: Trypanosoma cruzi proteasome luciferase counter-screen; type: functional; conditions: 9.37 µM
Homo sapiens = species: Homo sapiens; experiment: To identify inhibition of the IFN signalling (Jak-Stat) pathway via expression of an eGFP reporter gene under the control of an IFN-stimulated response element (ISRE) containing MxA promoter.; type: functional; conditions: 30 µM
[7] = molecular target: T4, Tyrosyl-tRNA synthetase, putative (Trypanosoma cruzi (strain CL Brener)) (UniProt Q4DSP6); experiment: Trypanosoma cruzi tyrosyl tRNA synthetase (TcYRS) _High Tyrosine SOP; type: functional; conditions: 30 µM; note: in the data most compounds retested in dose-response had high values
T4 sequence (whole entry): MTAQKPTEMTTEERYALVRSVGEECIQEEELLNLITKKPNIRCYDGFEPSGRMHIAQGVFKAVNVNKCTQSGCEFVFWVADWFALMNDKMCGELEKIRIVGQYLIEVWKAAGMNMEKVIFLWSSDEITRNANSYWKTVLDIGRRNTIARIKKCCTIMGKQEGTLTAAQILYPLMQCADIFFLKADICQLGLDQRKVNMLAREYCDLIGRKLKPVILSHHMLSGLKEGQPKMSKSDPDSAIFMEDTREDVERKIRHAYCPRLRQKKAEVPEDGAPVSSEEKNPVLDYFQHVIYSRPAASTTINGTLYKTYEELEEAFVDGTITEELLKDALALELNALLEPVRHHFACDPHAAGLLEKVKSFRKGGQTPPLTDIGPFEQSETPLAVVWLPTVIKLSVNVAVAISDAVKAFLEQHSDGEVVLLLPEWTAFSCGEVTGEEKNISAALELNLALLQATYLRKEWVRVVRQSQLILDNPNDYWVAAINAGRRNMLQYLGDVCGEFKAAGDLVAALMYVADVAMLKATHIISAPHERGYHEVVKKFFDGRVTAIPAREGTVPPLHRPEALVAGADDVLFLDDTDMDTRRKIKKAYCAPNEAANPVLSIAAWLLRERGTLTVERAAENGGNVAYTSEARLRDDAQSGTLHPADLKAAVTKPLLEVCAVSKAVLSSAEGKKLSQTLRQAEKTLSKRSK

[8] = molecular target: T4, Tyrosyl-tRNA synthetase, putative (Trypanosoma cruzi (strain CL Brener)); experiment: Trypanosoma cruzi tyrosyl tRNA synthetase (TcYRS) SOP; type: functional; conditions: 30 µM
[9] = molecular target: Chromo domain-containing protein 1 (Saccharomyces cerevisiae (strain ATCC 204508 / S288c) (Baker's yeast)) (UniProt P32657); experiment: ScCHD-1 Enzyme Inhibition Assay; type: functional; conditions: 30 µM; note: in the data most compounds retested in dose-response had high values
Sequence of Chromo domain-containing protein 1 (Saccharomyces cerevisiae (strain ATCC 204508 / S288c) (Baker's yeast)) (P32657 whole entry, the tested form may be a part): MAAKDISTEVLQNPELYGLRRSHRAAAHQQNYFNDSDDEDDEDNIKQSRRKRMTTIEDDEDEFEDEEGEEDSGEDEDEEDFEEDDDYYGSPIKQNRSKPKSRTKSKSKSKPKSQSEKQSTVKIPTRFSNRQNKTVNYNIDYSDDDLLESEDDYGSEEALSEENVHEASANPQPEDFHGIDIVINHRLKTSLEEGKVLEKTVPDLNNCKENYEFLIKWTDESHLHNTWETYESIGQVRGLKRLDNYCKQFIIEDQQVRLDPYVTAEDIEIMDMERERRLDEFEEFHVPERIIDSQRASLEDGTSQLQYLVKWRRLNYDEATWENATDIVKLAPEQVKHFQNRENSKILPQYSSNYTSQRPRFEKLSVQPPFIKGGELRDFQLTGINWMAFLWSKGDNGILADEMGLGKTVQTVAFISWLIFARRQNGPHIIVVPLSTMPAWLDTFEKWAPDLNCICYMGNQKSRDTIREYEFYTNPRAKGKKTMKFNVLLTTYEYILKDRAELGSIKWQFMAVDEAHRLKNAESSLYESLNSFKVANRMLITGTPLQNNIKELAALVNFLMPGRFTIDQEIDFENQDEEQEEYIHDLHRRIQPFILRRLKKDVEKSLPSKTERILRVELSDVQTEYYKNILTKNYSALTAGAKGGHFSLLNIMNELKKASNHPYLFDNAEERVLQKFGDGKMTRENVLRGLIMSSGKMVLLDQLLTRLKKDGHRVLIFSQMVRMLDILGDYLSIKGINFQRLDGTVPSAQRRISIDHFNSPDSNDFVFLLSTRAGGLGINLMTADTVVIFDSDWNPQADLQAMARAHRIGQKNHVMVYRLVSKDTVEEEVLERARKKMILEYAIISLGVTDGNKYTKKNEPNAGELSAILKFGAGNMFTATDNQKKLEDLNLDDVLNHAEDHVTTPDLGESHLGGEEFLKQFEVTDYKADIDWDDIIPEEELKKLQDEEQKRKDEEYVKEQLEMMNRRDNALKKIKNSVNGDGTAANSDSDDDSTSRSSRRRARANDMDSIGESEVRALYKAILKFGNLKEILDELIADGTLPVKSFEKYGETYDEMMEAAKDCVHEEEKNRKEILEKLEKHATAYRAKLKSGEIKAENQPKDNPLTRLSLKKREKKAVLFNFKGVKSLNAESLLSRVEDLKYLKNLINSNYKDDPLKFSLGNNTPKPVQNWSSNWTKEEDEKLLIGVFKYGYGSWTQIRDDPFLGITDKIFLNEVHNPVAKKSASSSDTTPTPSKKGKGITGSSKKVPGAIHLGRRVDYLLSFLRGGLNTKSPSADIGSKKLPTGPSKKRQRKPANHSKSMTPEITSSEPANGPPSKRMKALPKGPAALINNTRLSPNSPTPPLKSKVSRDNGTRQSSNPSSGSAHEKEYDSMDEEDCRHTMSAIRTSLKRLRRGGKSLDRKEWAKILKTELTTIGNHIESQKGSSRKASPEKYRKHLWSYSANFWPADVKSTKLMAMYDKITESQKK

Sequence of Sialic acid-binding Ig-like lectin 9 (Homo sapiens) (Q9Y336 whole entry): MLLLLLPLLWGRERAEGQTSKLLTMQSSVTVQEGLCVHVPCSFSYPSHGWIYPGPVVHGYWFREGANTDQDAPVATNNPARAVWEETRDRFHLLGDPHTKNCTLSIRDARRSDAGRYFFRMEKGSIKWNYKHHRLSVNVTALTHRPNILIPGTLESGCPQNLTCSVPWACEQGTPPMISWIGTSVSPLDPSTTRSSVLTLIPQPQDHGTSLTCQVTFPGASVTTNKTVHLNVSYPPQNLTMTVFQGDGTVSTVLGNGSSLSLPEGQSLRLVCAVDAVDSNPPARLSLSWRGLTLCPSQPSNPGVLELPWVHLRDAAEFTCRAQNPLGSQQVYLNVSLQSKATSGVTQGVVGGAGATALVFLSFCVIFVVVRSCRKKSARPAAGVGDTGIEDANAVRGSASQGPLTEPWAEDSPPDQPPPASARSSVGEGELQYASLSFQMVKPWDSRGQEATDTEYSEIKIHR
Sequence of Protein translocase subunit SecA (Escherichia coli (strain K12)) (P10408 whole entry): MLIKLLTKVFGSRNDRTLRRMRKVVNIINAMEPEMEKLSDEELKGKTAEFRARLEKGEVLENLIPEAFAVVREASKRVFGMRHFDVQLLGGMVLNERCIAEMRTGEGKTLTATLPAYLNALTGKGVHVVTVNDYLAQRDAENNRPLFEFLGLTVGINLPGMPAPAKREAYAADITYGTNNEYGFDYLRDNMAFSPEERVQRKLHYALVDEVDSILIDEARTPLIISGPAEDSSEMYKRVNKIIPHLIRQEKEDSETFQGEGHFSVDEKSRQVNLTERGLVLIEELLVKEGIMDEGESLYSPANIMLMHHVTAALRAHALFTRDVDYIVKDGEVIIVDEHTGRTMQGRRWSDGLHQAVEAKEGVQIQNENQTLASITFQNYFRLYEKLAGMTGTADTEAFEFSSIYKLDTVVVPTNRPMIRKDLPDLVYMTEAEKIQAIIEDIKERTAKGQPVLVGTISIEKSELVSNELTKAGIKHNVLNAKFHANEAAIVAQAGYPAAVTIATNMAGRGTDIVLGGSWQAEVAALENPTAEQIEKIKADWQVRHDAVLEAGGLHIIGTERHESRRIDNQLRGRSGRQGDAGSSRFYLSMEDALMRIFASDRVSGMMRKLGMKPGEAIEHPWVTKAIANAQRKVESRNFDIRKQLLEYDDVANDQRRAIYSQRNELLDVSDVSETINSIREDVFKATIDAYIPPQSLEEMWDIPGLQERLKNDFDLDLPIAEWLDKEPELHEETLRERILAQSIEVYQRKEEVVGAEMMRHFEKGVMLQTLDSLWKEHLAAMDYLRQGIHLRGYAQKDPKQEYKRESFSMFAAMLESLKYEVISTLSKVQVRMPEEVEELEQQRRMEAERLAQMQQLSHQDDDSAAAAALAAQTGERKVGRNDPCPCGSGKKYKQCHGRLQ

| Compound | Percent Effect [1] [%] | Percent Effect [2] [%] | Percent Effect [3] [%] | Percent Effect [4] [%] | Percent Effect (Trypanosoma cruzi) [%] | Percent Effect [5] [%] | Percent Effect [6] | Percent Effect (N/A) | Percent Effect (Homo sapiens) [%] | Percent Effect [7] [%] | Percent Effect [8] [%] | Percent Effect [9] [%] |
| --- | --- | --- | --- | --- | --- | --- | --- | --- | --- | --- | --- | --- |
| COc1cc(/C=C/c2ncc(C(=O)O)s2)cc(Cl)c1O | 3.12 | 13.9 | 50.5 | -3.01 | 0.923 | 4.95 | 99.9% and 99% and 99.8% | 92.6% and 91.5% | -2.51 | 4.17 | 15.2 | -33.3 |
| Cc1ccc(-c2nc(CN3CCC(C(=O)N(C)C)CC3)cs2)o1 | -3.42 | -1.27 | -1.3 | -4.8 | -0.103 | -1.94 | 38.5% and 41.6% and 46.1% | 21.6% and 19.9% | 21.9 | 12.5 | 22.8 | -29.5 |
| CC(C1CC1)N(C)C(=O)c1cnc(-c2ccc3c(c2)OCO3)s1 (stereo not drawn) | -5.81 | 0 | 11.9 | 0.585 | -3.33 | -1.82 | 68.6% and 72.1% and 62.6% | 34.7% and 35.5% | 12.2 | -2.15 | -2.5 | -10.2 |
| O=C(Nc1ccc(F)c(Br)c1)N1CCCC1 | -2.64 | -2.7 | 4.93 | -0.317 | -4.49 | 2.92 | 53.1% and 53% and 53.3% | 8.61% and 7.62% | 18.2 | -34.6 | 3.66 | -3.18 |
| COc1cccc(C(=O)NCC(O)c2cccs2)c1 (stereo not drawn) | -3.69 | 11 | 7.67 | 3.99 | 6.46 | 0 | 34.1% and 33.9% and 40.3% | 6.45% and 13% | -9.23 | 7.53 | 17.5 | -3.59 |
| Cc1cc(C(C)C(=O)N2CCCN(Cc3cscn3)CC2)c(C)o1 (stereo not drawn) | -0.889 | 21.1 | -6.33 | 21.4 | 1.5 | -4.98 | 31.9% and 34.8% and 34.4% | 4.24% and 9.24% | 23.1 | 3.43 | 17.1 | -9.64 |
| Cc1cc(C(=O)N2CCc3nnc(N)cc3C2)c(C)n1-c1cccnc1 | -9.46 | -46.8 | -58.5 | 7.86 | 0.923 | -2.37 | 33.5% and 37.5% and 48.3% | 14.7% and 15.2% | 12.2 | 9.38 | 10.1 | -5.27 |
| COc1cccc(-c2nc(C)c(C(=O)N[C@@H](C)C(=O)O)s2)c1 | -0.174 | 12 | -0.167 | -2.7 | -2.36 | -12.5 | 77.2% and 81.5% and 84.7% | 56.5% and 53.9% | 5.55 | 9.52 | 12.8 | -7.59 |
| Cc1nc(CN2CCCC(N(C)Cc3cscn3)C2)no1 (stereo not drawn) | -5.04 | 5.2 | -1.86 | -3.2 | 7.54 | -6.11 | 40.2% and 44.8% and 59.4% | 16.1% and 22% | 17.1 | 3.81 | 11.8 | -17.6 |
